PubChem BioAssay (NCI)
About 83,000 compounds went through this panel and 20% of them were active in at least one assay; those are over-represented in the sample as a whole.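 48-hour exposure, single concentration, 96-well plates; percent growth endpoint where 0 means no net growth. Active: below 10.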 Unmarked numbers belong to inactive results. Active and inactive are the calls of the source.

What was measured:
Assay in all cases: NCI-60 one-dose screen, 48 h (100 = growth as untreated, 0 = no growth, -100 = all killed)
Details in all cases: 10 µM unless noted
[1] = tested on: EKVX NSCLC
[2] = tested on: SN12C renal
[3] = tested on: UO-31 renal
[4] = tested on: TK-10 renal
[5] = tested on: ACHN renal
[6] = tested on: CAKI-1 renal
[7] = tested on: A498 renal
[8] = tested on: CCRF-CEM leukemia
[9] = tested on: MOLT-4 leukemia

SMILES | growth [1] | growth [2] | growth [3] | growth [4] | growth [5] | growth [6] | growth [7] | growth [8] | growth [9]
O=C(/C=C/c1ccc(C(F)(F)F)cc1)c1ccc(Nc2nc(NCCO)nc(Nc3ccc(Cl)cc3)n2)cc1 | 59.1% | 79.1% | 59.9% | 86.6% | 52.2% | 68.2% | 78.5% | 18.2% | 20.7%
Nc1n[nH]c2ccc([C@@H]3Nc4ccc5[nH]ncc5c4[C@H]4[C@H]5CCC(C5)[C@H]43)cc12 | 40.2% | 24.6% | 46.3% | 60.8% | 27.7% | 16.4% | -20.5% (active) | 17% | 18%
COc1cccc(C2=NN3C(C2)c2ccccc2OC3c2ccc(/C=C3\SC(=O)NC3=O)cc2)c1 (stereo unspecified) | 85.4% | 101% | 73.2% | 102% | 98.7% | 96.4% | 88.6% | 97.1% | 96.9%
CC1=C(C(=O)OCC2CCN(C(=O)OC(C)(C)C)CC2)[C@H](c2cccc(Br)c2)C2=C(CC(C)(C)CC2=O)N1 | 49.4% | 31.2% | 31.2% | 38.9% | 27.9% | 26.6% | 49.5% | 17.9% | 4.54% (active)
Nc1ccc(-c2nn3c(CCC(=O)c4nc5ncccc5[nH]4)nnc3s2)c(O)c1 | 98% | 87.8% | 68.7% | 144% | 90.5% | 70.1% | 75.3% | 94.1% | 82.8%
O=c1oc2ccc(I)cc2c(=O)n1-c1ccc(Br)cc1F | 7.21% (active) | 0.636% (active) | 5.6% (active) | 0.987% (active) | 1.01% (active) | -17.8% (active) | -62.2% (active) | 8.26% (active) | 3.69% (active)
O=C1c2ccccc2C(=O)c2c1ccc1[nH]c(CCl)nc21 | 72.5% | -1.77% (active) | 22.7% | 30.9% | 10.7% | 7.26% (active) | 16.3% | -12.5% (active) | -2.42% (active)
OCCNc1nc(Nc2ccc(C3=NN(c4cc(Cl)cc(Cl)c4)C(c4ccc(C(F)(F)F)cc4)C3)cc2)nc(N2CCOCC2)n1 (stereo unspecified) | 71.4% | 74.8% | 72% | 114% | 56.8% | 71.3% | 82.4% | 51% | 60.2%
COc1ccc(OC)c(/C=C/C(=O)c2c(C)nc3ccccc3c2/C=C/c2ccccc2)c1 | 79.4% | 58.1% | 60.3% | 112% | 74.6% | 54.4% | 83.2% | 9.58% (active) | 10.2%
COc1cccc(/C=C/C(=O)c2c(C)nc3ccccc3c2/C=C/c2ccccc2)c1OC | 50.8% | 31.1% | 48.8% | 61.6% | 31.4% | 39.2% | 58.1% | 13% | 4.78% (active)
O=C(COc1cc(O)c2c(=O)cc(-c3ccccc3)oc2c1)Nc1ccccc1 | 103% | 89.9% | 80.2% | 103% | 57.9% | 77.9% | 98.8% | 94.4% | 91.1%
O=C(c1nc2ccccc2[nH]1)C1[C@@H](c2cccc(O)c2)C2CC3CCCCC3N2[C@@]12C(=O)Nc1cc(Cl)ccc12 (stereo partly specified) | 41.9% | 43.6% | 33.5% | 72.4% | 30.4% | 80% | 52.7% | 15% | 7.08% (active)
C#CCn1cc(C=C2C(=O)NC(=O)NC2=O)c2cc(Cl)ccc21 | 90.9% | 81.3% | 67.5% | 118% | 97.4% | 72% | -53.3% (active) | 82.2% | 77.9%
O=C(CCc1nnc2sc(Cc3ccccc3Cl)nn12)c1nc2ncccc2[nH]1 | 94.6% | 87.3% | 63.5% | 128% | 94.9% | 74.4% | 87.5% | 103% | 86.2%
O=C(Nc1ccc(Br)cc1F)c1cc(F)ccc1O | 7.73% (active) | 3.29% (active) | 6.93% (active) | 3.6% (active) | 1.78% (active) | -16.7% (active) | -68.8% (active) | 7.49% (active) | 0.344% (active)
Cn1cc([C@@H]2Nc3ccc4[nH]ncc4c3[C@H]3[C@H]4CCC(C4)[C@H]32)c(C(F)(F)F)n1 | 67.1% | 50.6% | 49.6% | 65.6% | 50.5% | 35.3% | 8.35% (active) | 27.6% | 29.4%
O=c1oc2ccc(F)cc2c(=O)n1-c1ccc(Br)cc1F | 7.09% (active) | -4.08% (active) | 5.26% (active) | 3.34% (active) | 2.25% (active) | -14.8% (active) | -55.4% (active) | 11.1% | -7.7% (active)
CC[C@]1(O)C[C@@H]2CN(CCc3c([nH]c4ccccc34)[C@@](C(=O)OC)(c3cc4c(cc3OC)N(C)[C@H]3[C@@](O)(C(=O)OC)[C@H](OC(=O)CCCBr)[C@]5(CC)C=CCN6CC[C@]43[C@@H]65)C2)C1 | 31% | 23.9% | 37.7% | 46.5% | 28.2% | 9.84% (active) | -1.7% (active) | 6.76% (active) | 17.3%
COC(=O)C1(C)CCC[C@]2(C)[C@H]3C[C@H]4C(C(C)C)=C[C@]3(CC[C@@H]12)[C@H]1[C@@H]4[C@@H](OCC#CCN2CCOCC2)CC[C@@H]1OCC#CCN1CCOCC1 (stereo partly specified) | 67.2% | 81.1% | 72.9% | 98% | 92.3% | 80% | 101% | 72% | 70%
NCCNc1nc2ccc(F)cc2c2c(=O)c3cc(F)ccc3sc12 | 75.9% | 46.3% | 35.6% | 59.1% | 31.6% | 22.5% | 41.2% | 20.7% | 5.51% (active)
Nc1ccc(-n2c(=O)oc3ccc(Cl)cc3c2=O)c(Cl)c1 | 4.42% (active) | -0.532% (active) | 0.242% (active) | 8.25% (active) | 5.28% (active) | -21.5% (active) | -67% (active) | 0.0077% (active) | -33.5% (active)
O=C1Nc2ccccc2/C1=C/c1ccc[nH]1 | 32.8% | 92.7% | 61.9% | 63.5% | 84% | 77.4% | 88.5% | 109% | 101%
O=C(Nc1ccc(I)cc1F)c1cc(F)ccc1O | 5.82% (active) | 0.104% (active) | 6.41% (active) | -0.353% (active) | 2.56% (active) | -24.8% (active) | -58.9% (active) | 6.38% (active) | -16.4% (active)
Nc1ccc(-c2ccc(-c3ccccc3N)c3[nH]c4ccccc4c23)cc1 | 34.9% | 32.7% | 22.5% | 23.8% | 32.1% | 25.4% | 20.6% | 13% | 22%
O=C1c2cc(Br)ccc2Oc2cc([N+](=O)[O-])ccc2N1c1ccc(I)cc1F | 91.9% | 94.2% | 73% | 112% | 99.7% | 84.9% | 98.9% | 96.8% | 85%
O=c1oc2ccc(Cl)cc2c(=O)n1-c1ccc(Cl)cc1F | 9.78% (active) | 2.13% (active) | 6.59% (active) | 6.66% (active) | 4.37% (active) | -16.8% (active) | -71.7% (active) | 5.21% (active) | -25.1% (active)
CN1CCN(Cc2ccc(C(=O)Nc3cncc(C#Cc4cnc(N)c5ccccc45)c3)cc2C(F)(F)F)CC1 | -8.85% (active) | -81.7% (active) | -90.7% (active) | -70.1% (active) | -76.1% (active) | -91.4% (active) | -62.9% (active) | 0.702% (active) | -30% (active)
COc1ccc(Cn2cc(Cn3cc(C=C4C(=O)NC(=O)NC4=O)c4ccccc43)nn2)cc1 | 99.4% | 85.8% | 56.3% | 83.7% | 91.4% | 70.1% | 22.2% | 85% | 75.3%
CN1CCN(Cc2ccc(NC(=O)c3cncc(C#Cc4nc(N)nc5[nH]ncc45)c3)cc2C(F)(F)F)CC1 | 109% | 89.7% | 122% | 126% | 99.8% | 66.5% | 102% | 5.35% (active) | 8.02% (active)
